From PubChem BioAssay
Most compounds without a hit are left out; they make up all but 5.4% or so of the library.
Calb FLC: C. albicans growth modulation with fluconazole. C. albicans CaCi-2 (fluconazole-resistant clinical isolate) + fluconazole, Alamar Blue growth, 48 h. growth inhibition, % (no concentration beside the values). 300,000 compounds, 0.57% hits. AID 1979;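 active means growth inhibition above about 58% in most replicates, limit read from the data, passing the limit was not always enough; inconclusive means exactly half the replicates above a set limit; inactive means most replicates below a set limit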;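 further: all wells also contain fluconazole at 8 µg/ml as a sub-toxic cotreatment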
PP5 inh: inhibitors of human protein phosphatase 5 (PP5); P53041; purified PP5c, OMFP substrate fluorescence; inhibition, % at 6.7 µM; 320,000 compounds, 0.18% hits;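 active means inhibition above the campaign's mean inhibition across all tested compounds plus 3 SD, cut at about 9.5% in these data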
PP1 inh: blocks human PP1-alpha phosphatase, a PP5 counter-screen. 320,000 compounds, 0.9% hits. P62136. inhibition, % at 6.7 µM. purified PP1alpha, OMFP fluorescence;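 active means inhibition above the mean inhibition of all tested compounds plus 3 SD, computed separately for each screening campaign, cut at about 15% in these data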
Target sequence (P62136 whole entry, looked up): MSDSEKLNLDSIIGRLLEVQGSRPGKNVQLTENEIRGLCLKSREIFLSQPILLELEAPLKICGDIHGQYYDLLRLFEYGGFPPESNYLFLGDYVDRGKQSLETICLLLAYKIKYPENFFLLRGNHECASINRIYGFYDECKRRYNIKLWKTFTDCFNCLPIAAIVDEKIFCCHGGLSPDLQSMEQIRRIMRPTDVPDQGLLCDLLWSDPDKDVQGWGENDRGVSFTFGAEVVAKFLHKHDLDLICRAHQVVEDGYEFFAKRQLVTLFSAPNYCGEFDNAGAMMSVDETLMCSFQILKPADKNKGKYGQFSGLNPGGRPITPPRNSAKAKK
ALR inh: human ALR oxidase inhibition via reduced H2O2; P55789; purified ALR, DTT oxidation, H2O2 HRP-luminol luminescence; inhibition, % (test concentration not listed); 290,000 compounds, 3.8% hits; AID 485317;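 active means mean replicate inhibition above about 79%, with every replicate also reaching it, limit read from the data; inconclusive means only one of the two criteria met; inactive means mean below limit and not every replicate reaching it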
Target sequence (P55789 whole entry, looked up): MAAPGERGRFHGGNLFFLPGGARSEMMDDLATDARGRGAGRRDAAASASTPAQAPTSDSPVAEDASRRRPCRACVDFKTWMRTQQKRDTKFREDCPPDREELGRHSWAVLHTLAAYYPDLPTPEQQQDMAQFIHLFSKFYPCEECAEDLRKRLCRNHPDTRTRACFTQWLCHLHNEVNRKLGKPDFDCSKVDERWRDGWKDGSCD
CSC inhib: cancer stem cell inhibition; cancer stem cell-like cells viability, luminescence; inhibition, % at 7.5 µM; 300,000 compounds, 1.1% hits; in the data active means inhibition above about 75%; inconclusive means no clear call, values can overlap the other calls; tested in HMLE shEcad cells
Hits are given with their value; n = inactive; u = inconclusive; x = no result given.

SMILES	Calb FLC	PP5 inh	PP1 inh	ALR inh	CSC inhib
Cc1[nH]c(SCC(=O)Nc2cc(C(N)=O)cc(C(N)=O)c2)nc1Cc1ccccc1	x	x	x	97.1	n
COC(=O)CSC1=NS(=O)(=O)c2ccccc21	n	n	n	99.8	n
CCOC(=O)C1=C(CSc2nc3c(cc2C#N)CN(C)CC3)OC(N)=C(C#N)C1c1ccccc1 (centres undefined)	n	n	17	x	n
Nc1cc(C(F)(F)F)ccc1NCCc1ccccn1	n	n	n	98	n
O=C(CCc1nc2sc3c(c2c(=O)[nH]1)CCCC3)Nc1ccccc1Cl	n	n	15.8	n	x
O=C(Cc1cccs1)N(c1ccc(F)cc1)C1(C(=O)NC2CCCCC2)CCCC1	n	n	n	n	n
COc1ccc(NC(=O)CCC(=O)N/N=C/c2ccc([N+](=O)[O-])s2)cc1	n	n	n	n	x
Nc1cccc(-c2cn3cccnc3n2)c1	n	n	n	99	n
NC1=NC(=O)/C(=C/c2cn(CCC(=O)O)nc2-c2ccc(Cl)cc2)S1	n	n	n	98	n
COc1ccccc1NC(=O)CN1CCSc2ccccc21	n	n	n	80.5	n
CC1CC(CC(=O)Nc2nc(-c3ccccc3)cs2)C(=O)O1 (centres undefined)	n	n	n	n	n
CCc1ccccc1NC(=O)c1cnc2scc(C)n2c1=O	n	n	n	n	n
Cc1cnc(NS(=O)(=O)c2ccccc2)c(C)n1	n	n	n	n	n
COc1ccc(C2/C(=C(/O)c3ccccc3)C(=O)C(=O)N2CCCN2CCOCC2)cc1 (centres undefined)	n	n	n	n	n
CN(c1ccccc1)S(=O)(=O)c1ccc(C(=O)N2CCN(c3ccccc3F)CC2)cc1	x	x	x	x	n
COc1ccc(NC(=O)CCSc2nnc(C)s2)cc1	n	n	n	n	n
O=[N+]([O-])c1ccc(C2CCCC/C2=N/OCc2ccc(F)cc2)c([N+](=O)[O-])c1 (centres undefined)	115	n	n	n	n
Cc1cc(C)nc(N/N=C/c2ccccc2Cl)n1	n	n	n	n	n
CCc1ccc(N=C2NC(=O)/C(=C/c3cc(OC)c(OC)c(OC)c3)S2)cc1	n	n	n	n	n
Cc1cccc(N2C(=O)C3C4C=CC(C4)C3C2=O)c1 (centres undefined)	n	n	n	n	n
O=C1c2ccccc2OC2(C=Cc3ccccc3O2)N1Cc1ccccc1 (centres undefined)	n	n	n	n	x
Cc1ccc(-c2nn(CCC(=O)O)cc2/C=C\C(=O)c2ccc(Br)cc2)cc1	u	n	n	97	n
CCCOc1ccc(CSC2=NCCN2)cc1[N+](=O)[O-]	n	n	n	99.4	x
CCN(CC)c1ccc(/C=N/NC(=O)c2ccco2)c(O)c1	89	n	n	97	113
CCN(CC)CCCn1c2c(c(SCC(=O)Nc3ccc4c(c3)OCCO4)nc1=O)CCC2	n	n	n	98	n
SMILES	Calb FLC	PP5 inh	PP1 inh	ALR inh	CSC inhib
N#C/C(=C\c1ccc(O)c(O)c1)C(=O)NCCc1ccccc1	x	n	n	98	n
COc1cc(/C=C/CN2CCN(Cc3ccc(C)o3)C(CCO)C2)ccc1O (centres undefined)	n	n	n	97.6	n
COc1cc(C(=O)OCC(=O)Nc2ccc(C(C)=O)cc2)ccc1OCC(=O)N1CCOCC1	n	n	n	n	n
CN(C)c1ccc(CN(C(=O)c2ccco2)C2CCS(=O)(=O)C2)cc1 (centres undefined)	n	n	n	82	n
Cc1cc(C2CCCCC2)n(O)c(=O)c1	x	n	n	n	105
O=C(COC(=O)CNC(=O)c1ccc(Cl)cc1Cl)NCC1CCCO1 (centres undefined)	n	n	n	n	n
COc1ccccc1/C=C/CN1CCN(Cc2ccc(C)o2)C(CCO)C1 (centres undefined)	n	n	n	n	n
Nn1c(SCC(=O)Nc2ccc3c(c2)OCCO3)nnc(CCC(=O)O)c1=O	n	n	n	93.2	n
Cc1cc(O)c(Oc2cc(C)cc(O)c2O)c(O)c1	u	n	n	x	80
COc1ccc2c(c1OC)C(=O)N(c1ccc(F)cc1)C2	n	n	n	n	n
CCCCN(c1ccccc1)c1ncnc2nc[nH]c12	n	n	n	x	n
CCOC(=O)CSC1=NC(=O)/C(=C\c2ccc(Cl)cc2)S1	n	n	n	99	n
CCOC(=O)c1c(N2CCN(c3ccccc3)CC2)cc(C)nc1C	n	x	x	97	n
CCNC(=O)c1sc(=S)n(-c2ccc(C)cc2)c1N	n	n	n	n	n
O=C(CSc1nnc(CNC(=O)c2c(F)cccc2Cl)o1)Nc1ccc2c(c1)OCO2	n	n	n	97.1	n
O=C(N/N=C/c1c(O)ccc2ccccc12)c1ccc(Br)o1	n	n	n	n	156
COc1ccc(-n2nc(C)cc2Nc2ccccc2C(=O)O)cc1	n	n	n	99	n
CCCC(=O)Nc1ccc2c(c1)C(=O)NC2=O	n	n	n	n	n
O=C(/C=C/c1ccccc1[N+](=O)[O-])Oc1ccccc1	n	n	n	n	n
O=C(c1ccco1)c1nnn(Cc2ccccc2)c1-c1ccccc1	n	n	n	n	78.0
Cc1cc(Nc2ccccc2)n(-c2cccc(Cl)c2)n1	n	n	n	99	n
Cc1cc(C)cc(NC(=O)C(NCC2CCCO2)c2ccccc2)c1 (centres undefined)	n	n	n	n	n
CCCCCCNCC1OCc2ccccc2CO1	n	n	n	n	x
CC(CCc1ccccc1)NC(=O)CN1CCN(c2ccc(O)cc2)CC1 (centres undefined)	94.9	n	n	99.9	n
O=C(CSc1nccn1-c1cccc(Cl)c1)Nc1ccc2c(c1)OCCO2	n	n	n	98.6	n
SMILES	Calb FLC	PP5 inh	PP1 inh	ALR inh	CSC inhib
Cc1ccccc1NC1=NS(=O)(=O)c2ccccc21	n	n	n	n	n
CCOC(=O)CN1NC2(CCCCC2)NC1=S	n	n	n	x	n
CCC1(C)N=c2c(c(=O)n(C)c(=O)n2C)=NO1 (centres undefined)	n	n	n	n	n
CC(C)CNc1cc(N2CCCC2)ccc1[N+](=O)[O-]	n	n	n	n	n
CN(Cc1ccco1)S(=O)(=O)c1nnc(NC(=O)c2ccc(F)cc2)s1	n	n	n	n	n
O=C(NCc1ccc(F)cc1)c1cc(S(=O)(=O)N2CCCCC2)ccc1N1CCOCC1	x	n	n	x	x
COc1cc(CC(=O)NCc2ccc3c(c2)OCO3)cc(OC)c1OC	n	n	n	n	n
CCCS(=O)(=O)N1CCC(C(=O)NCCCN(CC)c2cccc(C)c2)CC1	x	n	n	n	n
Cc1ccc(O)c(NC(=O)CCCC(=O)O)c1	n	n	n	82	n
COC(=O)CCS(=O)(=O)c1nc(-c2ccccc2)cc(C(F)(F)F)n1	n	n	n	98	x
COc1ccc2c(c1OC)C(=O)N(c1cccc(NC(C)=O)c1)C2	n	n	n	97	n
O=C(Nc1ccc(F)c(Cl)c1)NC1CC1	83.0	n	n	n	n
COc1ccc([C@H]2/C=C\CN(S(=O)(=O)c3cccc4cccnc34)[C@@H](C)C(=O)N2Cc2ccc(F)cc2)cc1	n	n	n	n	n
COc1ccc(NC(=O)CSCc2ccc(C)cc2)cc1	u	n	n	n	n
CC(=O)Cc1nsc(Nc2ccc(Cl)cc2)n1	118	n	n	n	n
